Measurements from the supplement of paper PMC4466140.

target: ScBbc1; test: SPOT peptide array binding signal intensity (averaged, normalized) (arbitrary units (background-subtracted, floor 0; scale differs between SH3 domains)); higher = stronger binding of the SH3 domain to the peptide
Procedure, shortened: (§1)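 Binding signal is given in arbitrary units that differ between domains and is the normalized, background-subtracted spot intensity averaged across replicates. Each GST-SH3 fusion from one of four yeast species was made in E. coli BL21(DE3), purified on glutathione Sepharose and incubated at 10 μg/ml overnight at 4°C on cellulose-bound synthetic 15-mer peptides in which cysteines were replaced by serines. Detection used anti-GST antibody, an HRP anti-mouse secondary and luminol, followed by imaging and Genespotter quantification.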

| Binder | SPOT peptide array binding signal intensity |
| --- | --- |
| MPAPPPPPPPPPGAF | ≤ 0 |

target: ScBem1-D1; test: as above
Procedure, shortened: as §1

| Binder | SPOT peptide array binding signal intensity |
| --- | --- |
| MPAPPPPPPPPPGAF | ≤ 0 |

target: ScBzz1-D1; test: as above
Procedure, shortened: as §1

| Binder | SPOT peptide array binding signal intensity |
| --- | --- |
| MPAPPPPPPPPPGAF | 27.5 |

target: ScBzz1-D2; test: as above
Procedure, shortened: as §1

| Binder | SPOT peptide array binding signal intensity |
| --- | --- |
| MPAPPPPPPPPPGAF | ≤ 0 |

target: ScCyk3; test: as above
Procedure, shortened: as §1

| Binder | SPOT peptide array binding signal intensity |
| --- | --- |
| MPAPPPPPPPPPGAF | ≤ 0 |

target: ScFus1; test: as above
Procedure, shortened: as §1

| Binder | SPOT peptide array binding signal intensity |
| --- | --- |
| MPAPPPPPPPPPGAF | ≤ 0 |

target: ScHof1; test: as above
Procedure, shortened: as §1

| Binder | SPOT peptide array binding signal intensity |
| --- | --- |
| MPAPPPPPPPPPGAF | ≤ 0 |

target: ScHse1; test: as above
Procedure, shortened: as §1

| Binder | SPOT peptide array binding signal intensity |
| --- | --- |
| MPAPPPPPPPPPGAF | 4.25 |

target: ScLsb1; test: as above
Procedure, shortened: as §1

| Binder | SPOT peptide array binding signal intensity |
| --- | --- |
| MPAPPPPPPPPPGAF | ≤ 0 |

target: ScLsb2; test: as above
Procedure, shortened: as §1

| Binder | SPOT peptide array binding signal intensity |
| --- | --- |
| MPAPPPPPPPPPGAF | ≤ 0 |

target: ScLsb3; test: as above
Procedure, shortened: as §1

| Binder | SPOT peptide array binding signal intensity |
| --- | --- |
| MPAPPPPPPPPPGAF | ≤ 0 |

target: ScLsb4; test: as above
Procedure, shortened: as §1

| Binder | SPOT peptide array binding signal intensity |
| --- | --- |
| MPAPPPPPPPPPGAF | ≤ 0 |

target: ScMyo3; test: as above
Procedure, shortened: as §1

| Binder | SPOT peptide array binding signal intensity |
| --- | --- |
| MPAPPPPPPPPPGAF | 1010 |

target: ScMyo5; test: as above
Procedure, shortened: as §1

| Binder | SPOT peptide array binding signal intensity |
| --- | --- |
| MPAPPPPPPPPPGAF | 634 |

target: ScNbp2; test: as above
Procedure, shortened: as §1

| Binder | SPOT peptide array binding signal intensity |
| --- | --- |
| MPAPPPPPPPPPGAF | ≤ 0 |

target: ScPex13; test: as above
Procedure, shortened: as §1

| Binder | SPOT peptide array binding signal intensity |
| --- | --- |
| MPAPPPPPPPPPGAF | 71.9 |

target: ScRvs167; test: as above
Procedure, shortened: as §1

| Binder | SPOT peptide array binding signal intensity |
| --- | --- |
| MPAPPPPPPPPPGAF | ≤ 0 |

target: ScSho1; test: as above
Procedure, shortened: as §1

| Binder | SPOT peptide array binding signal intensity |
| --- | --- |
| MPAPPPPPPPPPGAF | 5.75 |

target: ScSla1-D1-D2; test: as above
Procedure, shortened: as §1

| Binder | SPOT peptide array binding signal intensity |
| --- | --- |
| MPAPPPPPPPPPGAF | ≤ 0 |

target: ScSla1-D3; test: as above
Procedure, shortened: as §1

| Binder | SPOT peptide array binding signal intensity |
| --- | --- |
| MPAPPPPPPPPPGAF | 0.125 |

target: SpAbp1-D1; test: as above
Procedure, shortened: as §1

| Binder | SPOT peptide array binding signal intensity |
| --- | --- |
| MPAPPPPPPPPPGAF | 7 |

target: SpBbc1; test: as above
Procedure, shortened: as §1

| Binder | SPOT peptide array binding signal intensity |
| --- | --- |
| MPAPPPPPPPPPGAF | ≤ 0 |

target: SpBzz1-D1; test: as above
Procedure, shortened: as §1

| Binder | SPOT peptide array binding signal intensity |
| --- | --- |
| MPAPPPPPPPPPGAF | 1360 |

target: SpBzz1-D2; test: as above
Procedure, shortened: as §1

| Binder | SPOT peptide array binding signal intensity |
| --- | --- |
| MPAPPPPPPPPPGAF | 5.62 |

target: SpCyk3; test: as above
Procedure, shortened: as §1

| Binder | SPOT peptide array binding signal intensity |
| --- | --- |
| MPAPPPPPPPPPGAF | ≤ 0 |

target: SpHof1; test: as above
Procedure, shortened: as §1

| Binder | SPOT peptide array binding signal intensity |
| --- | --- |
| MPAPPPPPPPPPGAF | 0.5 |

target: SpHof1-2; test: as above
Procedure, shortened: as §1

| Binder | SPOT peptide array binding signal intensity |
| --- | --- |
| MPAPPPPPPPPPGAF | 7.75 |

target: SpHof1-3; test: as above
Procedure, shortened: as §1

| Binder | SPOT peptide array binding signal intensity |
| --- | --- |
| MPAPPPPPPPPPGAF | 4.25 |

target: SpHse1; test: as above
Procedure, shortened: as §1

| Binder | SPOT peptide array binding signal intensity |
| --- | --- |
| MPAPPPPPPPPPGAF | 17.5 |

target: SpLsb1; test: as above
Procedure, shortened: as §1

| Binder | SPOT peptide array binding signal intensity |
| --- | --- |
| MPAPPPPPPPPPGAF | ≤ 0 |

target: SpLsb4; test: as above
Procedure, shortened: as §1

| Binder | SPOT peptide array binding signal intensity |
| --- | --- |
| MPAPPPPPPPPPGAF | ≤ 0 |

target: SpMyo1; test: as above
Procedure, shortened: as §1

| Binder | SPOT peptide array binding signal intensity |
| --- | --- |
| MPAPPPPPPPPPGAF | 521 |

target: SpNbp2; test: as above
Procedure, shortened: as §1

| Binder | SPOT peptide array binding signal intensity |
| --- | --- |
| MPAPPPPPPPPPGAF | ≤ 0 |

target: SpPex13; test: as above
Procedure, shortened: as §1

| Binder | SPOT peptide array binding signal intensity |
| --- | --- |
| MPAPPPPPPPPPGAF | ≤ 0 |

target: SpRvs167; test: as above
Procedure, shortened: as §1

| Binder | SPOT peptide array binding signal intensity |
| --- | --- |
| MPAPPPPPPPPPGAF | 43.4 |

target: SpSla1-D1-D2; test: as above
Procedure, shortened: as §1

| Binder | SPOT peptide array binding signal intensity |
| --- | --- |
| MPAPPPPPPPPPGAF | ≤ 0 |

target: SpSla1-D3; test: as above
Procedure, shortened: as §1

| Binder | SPOT peptide array binding signal intensity |
| --- | --- |
| MPAPPPPPPPPPGAF | ≤ 0 |
